Results published in PubChem BioAssay (NCI).
“And” between values parts separate entries of the source, which are not always exact repeats. Equal values may be shown once. The panel holds about 83,000 compounds, 20% with a hit somewhere; the sample as a whole holds those more often.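 Compound tested at a single concentration for 48 hours in 96-well plates; a percent growth value below 10 was scored as active.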 The source made the active and inactive calls.

Experiments:
Assay in all cases: NCI-60 one-dose screen, 48 h (100 = growth as untreated, 0 = no growth, -100 = all killed)
Settings in all cases: 10 µM unless noted
[1] = tested on: DU-145 prostate
[2] = tested on: K-562 leukemia
[3] = tested on: MALME-3M melanoma
[4] = tested on: MDA-MB-231 breast
[5] = tested on: RXF 393 renal
[6] = tested on: SF-268 CNS
[7] = tested on: SF-295 CNS
[8] = tested on: SF-539 CNS
[9] = tested on: UACC-257 melanoma
[10] = tested on: M14 melanoma

Compound | growth [1] | growth [2] | growth [3] | growth [4] | growth [5] | growth [6] | growth [7] | growth [8] | growth [9] | growth [10]
CN(C)c1ccc(N=Nc2cccc3ccccc23)cc1 | 107% (inactive) | 117% (inactive) | 101% (inactive) | 80.1% (inactive) | 98.9% (inactive) | 95.1% (inactive) | 91.5% (inactive) | 97.1% (inactive) | 96.3% (inactive) | 80.5% (inactive)
O=C(O)C1C2CC3C(OC(=O)C31)C2Br (stereo not given) | 122% (inactive) and 107% (inactive) | 113% (inactive) and 110% (inactive) | 101% (inactive) and 93.5% (inactive) | 103% (inactive) and 115% (inactive) | 98.2% (inactive) and 93.5% (inactive) | 109% (inactive) and 106% (inactive) | 96.9% (inactive) and 101% (inactive) | 99.5% (inactive) | 82.7% (inactive) and 95% (inactive) | 96.7% (inactive) and 98.3% (inactive)
O=C(Oc1cccc2cccnc12)c1ccccc1 | 92.9% (inactive) and 107% (inactive) | 48.5% (inactive) | 89.8% (inactive) and 99% (inactive) | 84.5% (inactive) and 104% (inactive) | 99.5% (inactive) and 108% (inactive) | 87.1% (inactive) and 102% (inactive) | 97.5% (inactive) and 98.7% (inactive) | 97.9% (inactive) and 106% (inactive) | 86% (inactive) and 96.8% (inactive) | 83.2% (inactive) and 96.9% (inactive)
S=C(N/N=C/c1ccccn1)Nc1ccccn1 | 28.4% (inactive) | 8.45% (active) | 10.6% (inactive) | 42.4% (inactive) | 2.43% (active) | 32% (inactive) | 27.1% (inactive) | 14.1% (inactive) | -14.9% (active) | 0.168% (active)
O=C(/C=C/c1cccc(Cl)c1)c1ccccc1 | 101% (inactive) and 87.6% (inactive) | 28.7% (inactive) and 46.5% (inactive) | 104% (inactive) | 105% (inactive) and 89.2% (inactive) | 85.4% (inactive) | 99.9% (inactive) and 98.4% (inactive) | 93.9% (inactive) and 95.8% (inactive) | 105% (inactive) and 97.9% (inactive) | 100% (inactive) and 94.4% (inactive) | 86.8% (inactive) and 83% (inactive)
CN1c2ccccc2C(C)(C)C12C=Cc1cc(O)ccc1O2 (stereo not given) | 52.1% (inactive) | 12% (inactive) | 69.1% (inactive) | 60.9% (inactive) | 57.1% (inactive) | 15.4% (inactive) | 55.9% (inactive) | 25.8% (inactive) | 56.7% (inactive) | 17.9% (inactive)
CN(C)c1ccc(C(=C2C=CC(=[N+](C)C)C=C2)c2ccc(N(C)C)cc2)cc1 (tested in a mixture with another compound) | -99.4% (active) | -55.3% (active) | -62.7% (active) | -60.9% (active) | -70.1% (active) | -92.2% (active) | -45.1% (active) | -94.2% (active) | -67.4% (active) | -63.2% (active)
CN(Cc1cnc2nc(N)nc(N)c2n1)c1ccc(C(=O)NC(CCC(=O)O)C(=O)O)cc1 (stereo not given) | 26.7% (inactive) | 18.7% (inactive) | 43.8% (inactive) | 82.8% (inactive) | 46.1% (inactive) | 25.5% (inactive) | 20% (inactive) | 22.2% (inactive) | 53% (inactive) | 10.9% (inactive)
O[C@H]1[C@H]2c3cc4c(cc3CN3CCC(=C[C@@H]1O)[C@H]23)OCO4 | 9.62% (active) | 21.4% (inactive) | 41.9% (inactive) | 39.6% (inactive) | 19% (inactive) | 24.4% (inactive) | 34% (inactive) | 14% (inactive) | 45.7% (inactive) | 15.9% (inactive)
COc1ccccc1/C=C\C(=O)c1ccccc1 | 94.7% (inactive) | 13% (inactive) | 78.9% (inactive) | 84.8% (inactive) | 85.5% (inactive) | 96.1% (inactive) | 94.2% (inactive) | 92.4% (inactive) | 82.2% (inactive) | 78.5% (inactive)
Cc1c2ccccc2c(C)c2c1ccc1ccccc12 | 97.5% (inactive) | 85.1% (inactive) | 88.8% (inactive) | 89.8% (inactive) | 96.3% (inactive) | 98.5% (inactive) | 96.9% (inactive) | 92.3% (inactive) | 94.7% (inactive) | 86.8% (inactive)
Cc1cc(N)c2ccccc2[n+]1CCCCCCCCCC[n+]1c(C)cc(N)c2ccccc21 | 31.3% (inactive) and -73.8% (active) | -7.04% (active) and -39.8% (active) | -15.7% (active) and 10.5% (inactive) | 18.9% (inactive) and 1.88% (active) | -30.2% (active) | 23.2% (inactive) and 27.9% (inactive) | -45.6% (active) and 8.47% (active) | -8.43% (active) and -37.4% (active) | 33.5% (inactive) and 5.36% (active) | 3.53% (active)
COC(=O)[C@@]12OC[C@]34[C@H]([C@@H](O)[C@@H]1O)[C@@]1(C)[C@H](O)C(=O)C=C(C)[C@@H]1C[C@H]3OC(=O)C(OC(C)=O)[C@@H]24 (stereo not given in full) | -64.4% (active) | -60% (active) | -70.1% (active) | -39.5% (active) | -63.6% (active) | -31.2% (active) | -53.9% (active) | -36.7% (active) | -54.4% (active) | -84.9% (active)
CC1SC(=S)N(c2ccc(Cl)cc2)C1=O (stereo not given) | 104% (inactive) and 96.3% (inactive) | 84.1% (inactive) and 78.8% (inactive) | 104% (inactive) and 108% (inactive) | 99.6% (inactive) and 86.4% (inactive) | 116% (inactive) | 109% (inactive) and 84.1% (inactive) | 96% (inactive) and 98.8% (inactive) | 98.5% (inactive) and 70.7% (inactive) | 97.9% (inactive) | 111% (inactive) and 105% (inactive)
N#CSCc1c(Cl)cccc1Cl | 21% (inactive) | 83.8% (inactive) | 47.1% (inactive) | 80.4% (inactive) | 50.1% (inactive) | 53.3% (inactive) | 94.8% (inactive) | 88.5% (inactive) | 79.5% (inactive) | 9.86% (active)
O=C(/C=C/C=C/c1ccccc1)c1ccco1 | 99.7% (inactive) | 43% (inactive) | 113% (inactive) | 102% (inactive) | 46% (inactive) | 91.5% (inactive) | 112% (inactive) | 106% (inactive) | 108% (inactive) | 93.9% (inactive)
CCOC(=O)c1c(C)[nH]c(CO)c1C | 101% (inactive) | 101% (inactive) | 91.1% (inactive) | 104% (inactive) | 134% (inactive) | 96.7% (inactive) | 95.1% (inactive) | 104% (inactive) | 94.2% (inactive) | 95.5% (inactive)
O=C1NC(=O)/C(=C/C=C/c2ccccc2)S1 | 50.3% (inactive) | 31.1% (inactive) | 60.2% (inactive) | 82.5% (inactive) | 66.3% (inactive) | 31.8% (inactive) | 14.3% (inactive) | -6.41% (active) | 45.1% (inactive) | 12.3% (inactive)
COc1ccc2nc3cc(Cl)ccc3c(NCCNc3c4ccc(Cl)cc4nc4ccc(OC)cc34)c2c1 | -95.4% (active) | -52.7% (active) | -77.4% (active) | -78.9% (active) | -93% (active) | -82.6% (active) | -93.2% (active) | -85.5% (active) | -89.6% (active) | -74.2% (active)
CCC(c1cccc(O)c1)C(CC)c1cccc(O)c1 (stereo not given) | 86% (inactive) | 17.1% (inactive) | 54.8% (inactive) | 64.2% (inactive) | 79.5% (inactive) | 63.7% (inactive) | 58.3% (inactive) | 39.1% (inactive) | 71.8% (inactive) | 23.8% (inactive)
O=C(Nc1ccccc1)c1cc(Cl)ccc1O | 83.7% (inactive) | 33.8% (inactive) | 40.3% (inactive) | 70.6% (inactive) | 79.9% (inactive) | 66.5% (inactive) | 73.1% (inactive) | 53.2% (inactive) | 14.9% (inactive) | 50.9% (inactive)
Cc1cc(C(C)(CC(C)C)c2ccc(O)c(C)c2)ccc1O | 112% (inactive) | 97.1% (inactive) | 109% (inactive) | 88% (inactive) | 93% (inactive) | 104% (inactive) | 97.8% (inactive) | 96.6% (inactive) | 84.8% (inactive) | 94.2% (inactive)
Cc1ccc2c(ccc3c[n+]4c5ccccc5ccc4n32)c1 | 20.7% (inactive) | 6.39% (active) | -45.5% (active) | 19.6% (inactive) | 28.9% (inactive) | 1.4% (active) | -1.86% (active) | -3.04% (active) | -36% (active) | 2.99% (active)
CCN1/C(=C\c2cc[n+](CC)c3ccccc23)C=Cc2ccccc21 | 22.9% (inactive) | 16.4% (inactive) | 1.55% (active) | 3.42% (active) | 16.4% (inactive) | 26.3% (inactive) | 0.16% (active) | 7.56% (active) | -1.1% (active) | 10.5% (inactive)
CC1OC2CC(=O)OC2C2=C1C(=O)c1c(O)cccc1C2=O (stereo not given) | -98.3% (active) | -7.94% (active) | -77.4% (active) | -65.9% (active) | -96.4% (active) | -92.9% (active) | -8.69% (active) | -89.5% (active) | -78.5% (active) | -87.7% (active)
C/C=C1\SC(=S)NC1=O | 110% (inactive) | 117% (inactive) | 92.9% (inactive) | 96.9% (inactive) | 114% (inactive) | 103% (inactive) | 102% (inactive) | 93.9% (inactive) | 95% (inactive) | 97.5% (inactive)
CC(=O)C(=Cc1ccc(C=C(C(C)=O)C(C)=O)cc1)C(C)=O | 23.6% (inactive) | 2.87% (active) | -18.6% (active) | -3.61% (active) | -58.5% (active) | 19.7% (inactive) | 86.4% (inactive) | -1.57% (active) | 19.1% (inactive) | 4.86% (active)
CCC(CC)COC(=O)c1ccc(O)c(O)c1 | 73.4% (inactive) | 102% (inactive) | 54.8% (inactive) | 48.9% (inactive) | 65.7% (inactive) | 57.8% (inactive) | 90.1% (inactive) | 34% (inactive) | 86.4% (inactive) | 86.1% (inactive)
CCCCCCCCCCCCCCCCOP(=O)([O-])OCC[N+](C)(C)C | 82.2% (inactive) | 64.6% (inactive) | 74.1% (inactive) | 36.8% (inactive) | -32.1% (active) | 32.5% (inactive) | 28% (inactive) | 55.9% (inactive) | 76.7% (inactive) | -10.6% (active)
